Screens deposited in PubChem by several laboratories.
NTR1 agonist: NTR1 (human) agonism. NTR1-U2OS beta-arrestin-GFP spot imaging, agonist mode. activation, % at 20 µM. hit rate 0.17% among 330,000. AID 493036;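 active = activation at or above 40% of the spot to cytoplasm intensity ratio, with at least 20 cells analyzed; inconclusive = wells under 20 cells, flagged as cytotoxic or low count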
Target sequence (P30989 whole entry, looked up): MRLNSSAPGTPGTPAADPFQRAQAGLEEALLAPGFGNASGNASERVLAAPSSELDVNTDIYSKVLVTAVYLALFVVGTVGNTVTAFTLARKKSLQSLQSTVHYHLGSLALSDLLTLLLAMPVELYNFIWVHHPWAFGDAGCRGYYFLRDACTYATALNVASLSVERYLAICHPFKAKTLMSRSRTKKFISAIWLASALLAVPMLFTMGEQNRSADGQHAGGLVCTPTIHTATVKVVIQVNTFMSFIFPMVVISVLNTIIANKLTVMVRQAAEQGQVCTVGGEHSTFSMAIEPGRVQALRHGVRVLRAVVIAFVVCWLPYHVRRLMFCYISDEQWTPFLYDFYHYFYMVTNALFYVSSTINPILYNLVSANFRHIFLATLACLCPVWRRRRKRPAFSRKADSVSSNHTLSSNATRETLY
Cardio protect: modulators protecting cardiomyocytes from myocardial damage; H9c2 cardiomyocytes, H2O2 injury protection, ATPLite, 2 h; protection from H2O2 cell death, % at 20 µM; hit rate 0.63% among 360,000; AID 588492;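 active = compounds giving at least 50% protection of heart cells from peroxide-induced death in the single-dose screen, raw or plate-pattern-corrected value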
AI-2 QS modul: Vibrio harveyi AI-2 quorum sensing modulation | Vibrio harveyi JMH597 AI-2 luminescence/OD600 ratio, 9 h; stronger effect = lower value; strain lacks LuxN and CqsS sensors; 0 = neutral-control median | activity change, % at 7.5 µM | hit rate 0.4% among 300,000; in the data active = activity change below about -75%, passing the limit was not always enough; inconclusive = no clear call, values can overlap the other calls;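 also: luminescence divided by OD600 gain over 9 h not by final OD600 alone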
AHR act: human AHR activation | AHR-responsive luciferase reporter cells, luminescence | hit rate 2.5% among 320,000 | AID 2796 | activation, % at 5 µM; in the data active = activation above about 47%
GRIN3A LBD mod: NR3A (human) ligand-binding domain modulation | NR3A LBD differential scanning fluorimetry, Tm shift; 0% = protein alone, 100% = glycine-bound protein | Tm shift relative to glycine control, % at 25 µM | hit rate 2.5% among 340,000;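 active = melting temperature shift of at least 10% of the positive control shift, at one fixed dose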
SUMO Mot1 rescue: SUMOylation pathway inhibition by Mot1-301 growth rescue; S. cerevisiae Mot1-301 growth rescue, ATP luminescence, 38.5C; percent above DMSO median, 100 means doubled; growth rescue, % at 18.8 µM; hit rate 1% among 320,000;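 active = every valid replicate shows activation above 250% relative to neutral control wells; inactive = the rest, any valid replicate at or below 250%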
Large screens that a line does not name were inactive. Shown are actives, neighbours in structure and some others; about 6.2% of the full set was active somewhere.

O=C(N/N=C/c1ccc(Cl)cc1)c1sccc1OCc1ccc(F)cc1	GRIN3A LBD mod 22
COc1cccc(-c2nc(N3CCN(C)CC3)c3ccccc3n2)c1O	Cardio protect 51.1
CC(C)(C)c1cc(C(=S)N2CCN(CCO)CC2)cc(C(C)(C)C)c1O	GRIN3A LBD mod 11
COc1ccc(NS(=O)(=O)c2ccc3ccccc3c2)c2ncccc12	Cardio protect 59.2
CCc1ccccc1-n1nnnc1SCC(=O)Nc1ccc(N2CCN(C)CC2)cc1	none
Cn1c(Cn2c(=O)sc3ccccc32)nnc1SCC(=O)NCc1ccc2c(c1)OCO2	none
CCCCOc1ccccc1C1NC(=O)NC(C)=C1C(=O)OCCOCC (stereo unspecified)	none
O=C(CO/N=C1\CCCc2nonc21)Nc1ccc(Br)cc1	AHR act 78
O=c1c2ccc([N+](=O)[O-])c3cccc(c32)c2nc3ccccc3n12	AHR act 50 (no result: Cardio protect, GRIN3A LBD mod)
CC1(C(=O)Nc2ccc(Cl)c(Cl)c2)CCN1C(=O)Cc1ccc(-c2ccccc2)cc1 (stereo unspecified)	none (no result: NTR1 agonist, AI-2 QS modul, AHR act, GRIN3A LBD mod, SUMO Mot1 rescue)
O=C(COC(=O)c1cccc([N+](=O)[O-])c1)Nc1ncc(Br)s1	none (no result: AI-2 QS modul)
CCN(CC)Cc1c(C(=O)N/N=C/c2cccc3ccccc23)nnn1-c1nonc1N	none
O=C(c1[nH]c(C(F)(F)F)nc1-c1ccccc1)N1CCc2ccccc2C1	none (no result: NTR1 agonist, AI-2 QS modul, AHR act, GRIN3A LBD mod, SUMO Mot1 rescue)
CSc1ncccc1C(=O)OCC(=O)NCc1ccc2c(c1)OCO2	SUMO Mot1 rescue 294
Cc1cc(C)cc(NS(=O)(=O)c2ccc(NC(=S)NC(=O)c3ccc(Br)o3)cc2)c1	GRIN3A LBD mod 18
CC(C)(O)c1ccc2c(c1)CCC1C(C)(C(=O)O)CCCC21C (stereo unspecified)	none
COC(=O)c1cc(NC(=O)c2ccc(-c3ccccc3)cc2)ccc1Cl	none
CC(C(=O)Nc1ccc(C(N)=O)cc1)N1C(=O)c2ccccc2S1(=O)=O (stereo unspecified)	none
CCCCCCc1cc2cc(S(=O)(=O)c3ccc(C)cc3)c(=O)oc2cc1O	GRIN3A LBD mod 27
NNc1nc2c(Cl)c(Cl)ccc2s1	AHR act 84, GRIN3A LBD mod 11
O=C(Cc1n[nH]c(=O)c2ccccc12)OCc1c(Cl)cccc1Cl	none
O=C(Nc1cccc(Cl)c1)OCCOCCOC(=O)Nc1cccc(Cl)c1	GRIN3A LBD mod 36 (no result: NTR1 agonist, AI-2 QS modul, AHR act, SUMO Mot1 rescue)
Cc1cc(C)c(S(=O)(=O)c2cccc(Cl)c2)c(=O)[nH]1	none
CCOC(=O)N1CCC(NC(=O)c2cc3c(-c4ccc(OC)c(OC)c4)nn(C)c3s2)CC1	Cardio protect 63
Cn1c(=O)c2[nH]c(SCCN3CCCCC3)nc2n(C)c1=S	GRIN3A LBD mod 15.1 (no result: NTR1 agonist, AI-2 QS modul, AHR act, SUMO Mot1 rescue)
Cc1ccc2oc(-c3cccc(NC(=O)c4ccc(Br)o4)c3C)nc2c1	none
CC(C)Cc1nnc(NC(=O)c2ccc(N3CCCC3=O)cc2)s1	SUMO Mot1 rescue 285 (no result: AI-2 QS modul)
Oc1ccccc1CNc1cccc2cccnc12	none
COc1cc(OC)cc(C(=O)N[C@H](C(=O)OCC(=O)Nc2ccc(C)cc2C)C(C)C)c1	none
C[C@@H]1CN([C@@H](C)CO)C(=O)CCCn2nncc2CO[C@H]1CN(C)Cc1ccc(Cl)c(Cl)c1	none (no result: NTR1 agonist, AI-2 QS modul, AHR act, GRIN3A LBD mod, SUMO Mot1 rescue)
Cc1nn(C(=O)c2ccccc2)c2c1C(=O)CC(C)(C)C2	SUMO Mot1 rescue 495
O=C(NC1CC1)C1=C[C@H](c2c[nH]c3ccccc23)C[C@H](OCCCCO)O1	AHR act 72
O=[N+]([O-])c1cnc(Sc2ccncn2)c([N+](=O)[O-])c1	none (no result: NTR1 agonist, AI-2 QS modul, AHR act, GRIN3A LBD mod, SUMO Mot1 rescue)
COc1cccc(OC)c1C(=O)Nc1ccc2nc(C)c(C)nc2c1	none
O=C(Nc1ccc2c(c1)OCO2)c1ccc(S(=O)(=O)N2CCCC2)cc1	none
COc1ccc(-c2nn(-c3ccccc3)cc2/C=N/NC(=O)c2cccc(S(=O)(=O)Nc3ccccc3Cl)c2)cc1	GRIN3A LBD mod 22
CC12CC(O)C3C(CCC4=CC(=O)CCC43C)C1CCC2=CCO (stereo unspecified)	none (no result: NTR1 agonist, AI-2 QS modul, AHR act, SUMO Mot1 rescue)
CC(C)c1c(C(=O)N/N=C/c2cccc3ccccc23)nnn1-c1nonc1N	GRIN3A LBD mod 32
